Test results reported in PubChem BioAssay (NCATS).
Results filed as inconclusive are left out. Calls of active or inactive are those of the source. The call rests on the fitted dose curve; in most records, active means well fitted inhibition curve with a large enough effect; inconclusive means small, poorly fitted or top-dose-only effect; inactive means flat fitted curve, though single readings scatter.

Test system: Zika virus NS2B-NS3 protease
Assay: Primary screen GU AMC qHTS for Zika virus inhibitors (AID 1347154);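 further: 0% = no-inhibitor control and -100% = no-enzyme control; nearly all actives have a fitted effect of over 70% in size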
Conditions: Zika NS2B-NS3 unlinked protease, AMC fluorogenic substrate; series mostly up to 54.1 µM; activity change, negative = inhibition: at the top concentration
In short: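 Unlinked Zika NS2B hydrophilic domain/NS3 protease domain noncovalent complex (25 nM final) in 10 mM Tris-HCl pH 8.0, 0.01% Tween 20, with AMC peptide substrate. Fluorescence (ex 340, em 450 nm) change over 15 min, room temperature; percent inhibition fitted to 4-parameter Hill equation.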

Row | Structure (SMILES) | activity change, negative = inhibition
1 | O=C(Nc1ccc(C(=O)O)c(O)c1)c1ccccc1 | -8.04% (inactive)
2 | C#C[C@]1(O)CC[C@H]2[C@@H]3CCc4cc(O)ccc4[C@H]3CC[C@@]21C | -8.29% (inactive)
3 | Ic1ccc(N2CCN(Cc3c[nH]c4ncccc34)CC2)cc1 | -4.17% (inactive)
4 | COc1cc2c3cc1Oc1cc(ccc1O)C[C@@H]1c4c(cc(OC)c(O)c4Oc4ccc(cc4)C[C@@H]3N(C)CC2)CC[N+]1(C)C | -2.37% (inactive)
5 | CC1(C)S[C@@H]2[C@H](NC(=O)[C@H](N)c3ccccc3)C(=O)N2[C@H]1C(=O)O | -6.97% (inactive)
6 | Cc1nc2sccn2c(=O)c1CCN1CCC(=C(c2ccccc2)c2ccc(F)cc2)CC1 | -15.8% (inactive)
7 | O=C1CN(/N=C/c2ccc([N+](=O)[O-])o2)C(=O)N1 | -8.24% (inactive)
8 | O=C(O)/C=C\C(=O)O | -2.45% (inactive)
9 | O=C(CCN1CCN(CCO)CC1)N1c2ccccc2Sc2ccc(C(F)(F)F)cc21 | 1.76% (inactive)
10 | N#C/C(=C\c1ccc(O)c(O)c1)C(=O)NCc1ccccc1 | 15.3% (inactive)
11 | Nc1cc(-c2ccncc2)c[nH]c1=O | -0.851% (inactive)
12 | CC(C)(C)c1nnc(NS(=O)(=O)c2ccc(N)cc2)s1 | -1.9% (inactive)
13 | Nc1nc2ccc([N+](=O)[O-])cc2s1 | -9.46% [at 104 µM] (inactive)
14 | Cc1c(C(=O)O)c(O)cc2c1C(=O)c1c(O)c([C@@H]3O[C@H](CO)[C@@H](O)[C@H](O)[C@H]3O)c(O)c(O)c1C2=O | -20.8% (inactive)
15 | CC(C(=O)O)c1ccc(C(=O)c2cccs2)cc1 (stereo unspecified) | -6.05% (inactive)
16 | O=C(O)Cc1ccc2c(c1)C(=O)c1ccccc1CO2 | -0.0253% (inactive)
